Screening results: PubChem, several laboratories
In the library only some 1% were active in any assay of this set; here they are far more common.
SSB-PriA inh: inhibitors of Klebsiella pneumoniae PriA binding to SSB C-terminal tail | actives 0.6% (n = 430,000) | inhibition, % at 33 µM | AID 1272365 | AlphaScreen SSBct-PriA binding, biotinylated peptide; in the data active means inhibition mostly above about 37%, no sharp cut-off; inactive means mostly below about 20%;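 further: plate controls were negative control peptide for no effect and reference peptide for full effect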
FadD28 binding: M. tuberculosis FadD28 bisubstrate binding inhibition; FadD28 bisubstrate probe binding, fluorescence polarization; inhibition, % at 12.5 µM; actives 0.22% (n = 360,000); AID 588549; in the data active means inhibition above about 8.5%, passing the limit was not always enough
PrP 5UTR inh: suppresses PrP 5' UTR mRNA reporter expression | cell-based PrP 5' UTR mRNA reporter, plate reader | inhibition, % (test concentration not listed) | actives 0.35% (n = 340,000) | AID 488862; in the data active means inhibition above about 52%; further: 0 = median of the neutral control wells
Mtb hypoxia rep: Mtb hypoxia fluorescent reporter inhibition. fluorescence inhibition, % (concentration not given with the values). AID 1159583. actives 0.1% (n = 300,000). M. tuberculosis hypoxia-regulated fluorescent reporter, fluorescence; in the data active means fluorescence inhibition mostly above about 23%, no sharp cut-off; inactive means mostly below about 17%
Mtb BioA inh: BioA (M. tuberculosis) enzyme inhibition | actives 0.096% (n = 360,000) | inhibition, % at 9.99 µM | purified M. tuberculosis BioA enzyme, plate reader; in the data active means inhibition above about 40%
TcdB GH inh: blocks C. difficile toxin B glycohydrolase activity | AID 652162 | inhibition, % at 9.99 µM | actives 0.24% (n = 350,000) | P18177 | TcdB glycohydrolase enzymatic assay, plate reader; in the data active means inhibition above about 10%
* marks the source's active call; other numbers are inactive results; . = no result given; ! = not active in a repeat.

SMILES	SSB-PriA inh	FadD28 binding	PrP 5UTR inh	Mtb hypoxia rep	Mtb BioA inh	TcdB GH inh
COc1ccc(/C=C2\SC(=S)N(CCC(=O)Nc3ccc(C(=O)O)cc3)C2=O)cc1	-4	-4	-16	5	-1	3
O=C(Nc1nnc(-c2ccccc2)o1)C1CC(=O)N(c2ccccc2)C1 (stereo unspecified)	44*!	.	.	.	.	.
CCC(COC)Oc1cc(NCc2ccccc2)c2ncn(C(C)C)c2c1 (stereo unspecified)	63*	0	-6	6	-2	-1
COc1ccc(OC)c2sc(N(CCN(C)C)C(=O)c3ccc4ccccc4c3)nc12	54*	-3	-4	.	-2	-1
COc1ccc(C(=O)NCCc2ccc3c(c2)CCCN3C)c(OC)c1	62*	.	.	.	.	.
Cc1ccc(Nc2nc(-c3ccccn3)cs2)cc1	109*	.	.	.	.	.
Cc1ccc(S(=O)(=O)NC[C@H]2CCCN2c2ccccc2)s1	34*	.	.	.	.	.
COc1cc(C=NNC(=S)NC2CC3CC2C2C=CCC32)ccc1O (stereo unspecified)	-6	.	.	9	.	.
COc1cc(NC(=O)/C=C\C(=O)O)c(OC)cc1Cl	12	.	.	.	.	.
COc1ccc(/C=C/C(=O)NC(=S)Nc2ccccn2)cc1	38*	0	.	13	0	0
COc1ccc2c3c(n(C)c2c1)[C@@H](CO)N(CC1CC1)CC31CN(C(=O)NC2CCCC2)C1	.	.	.	.	.	-1
CC(C(=O)Nc1ccccc1Br)c1ccc([N+](=O)[O-])cc1 (stereo unspecified)	3	-2	3	6	1	0
Cc1noc(C)c1S(=O)(=O)N(C)C[C@H]1Oc2ccc(NS(C)(=O)=O)cc2CC(=O)N([C@@H](C)CO)C[C@H]1C	.	.	.	.	0	-1
O=C(Nc1cccc2ncccc12)c1ccc(F)cc1	1	-3	-14	10	.	0
CCn1c(N)c(C(=O)NCC2CCCO2)sc1=S (stereo unspecified)	0	-2	-6	-3	0	.
c1ccc(-c2nnc(-c3ccccn3)nc2NC2CCCCC2)cc1	101*	-1	20	.	4	2
Cc1cc(N(CCO)CCO)ccc1N=Nc1cc(F)ccc1F	75*	2	-80	16	4	3
CN(C)S(=O)(=O)c1cccc(C(=O)NCC2CCCCC2)c1	-1	-1	-13	-9	-4	-2
COCCn1c(C2CCCCC2)nc2sc3ccccc3c(=O)c2c1=O	1	-2	-15	-3	0	.
CCc1[nH]nc(C(=O)N2CCCC(Nc3cccc(F)c3)C2)c1C (stereo unspecified)	-13	-2	5	5	1	1
O=C(N[C@@H]1C=C[C@H](CC(=O)N2CCOCC2)O[C@@H]1CO)c1cccc(F)c1	.	.	.	.	3	-2
NC(=O)c1ccc(NCCc2ccccc2)c([N+](=O)[O-])c1	5	-5	-10	7	4	1
COCC#Cc1ccc2c(c1)O[C@H](CN(C)Cc1ccccn1)[C@@H](C)CN([C@@H](C)CO)S2(=O)=O	.	.	.	.	1	1
COc1ccccc1Nc1c2c(nc3ccc(N)cc13)CCCC2	53*	-3	-46	1	4	2
CN(C)c1ccc(/C=C2/SC(=O)N(CCN=C3NS(=O)(=O)c4ccccc43)C2=O)cc1	7	-4	-48	.	-1	0
SMILES	SSB-PriA inh	FadD28 binding	PrP 5UTR inh	Mtb hypoxia rep	Mtb BioA inh	TcdB GH inh
N#Cc1nc(COc2ccccc2)oc1N1CCCCCC1	109*!	-4	-11	5	1	2
N#Cc1nc(COc2ccc(Br)cc2)oc1N1CCCC1	51*	-2	-18	.	2	.
COc1ccc(/C=C/c2cc(C(=O)O)c3ccccc3n2)cc1	-5	-4	71*	13	-1	3
CN1CCN(NC(=O)CSc2cccc3cccnc23)CC1	91*	.	.	.	.	.
O=C(CCN1C(=O)/C(=C/c2ccco2)SC1=S)Nc1ccc(O)cc1C(=O)O	0	21*	.	-1	-1	0
COc1ccccc1CNc1nc2nc(C)c(Cl)c(=O)n2[nH]1	-10	-1	-39	0	-1	.
CC(C)C1(c2ccsc2)NC(=O)NC1=O (stereo unspecified)	-16	-3	-31	.	.	1
Cc1nnc(NC(=O)CSc2nnc(Cc3cccn3C)n2-c2cccc(C)c2C)s1	.	.	.	1	.	.
Cc1cccc(NC(=O)NNC(=O)c2ccc3ccccc3c2O)c1	4	8.5*	-30	9	-1	0
O=C1COc2ccc(C(=O)COC(=O)CNS(=O)(=O)c3cccc(F)c3)cc2N1	3	-3	.	13	-1	12*
O=C(O)c1cc(N2CCCC2)ccn1	-3	1	-15	.	.	-13
COc1ccc(/C=C/C(=O)NCC(=O)NN=Cc2cccnc2)cc1	-10	.	.	-4	.	.
N#CCCN(CCC#N)C(=O)C1c2ccccc2Oc2ccccc21	-3	11*	-8	.	-10	1
N#C/C(=N\Nc1ccc(S(=O)(=O)N2CCc3ccccc32)cc1)C(N)=S	.	46*	-9	.	4	1
COc1ccc(NC(=O)CN(c2cccc(F)c2)S(C)(=O)=O)cc1OC	-13	-4	-18	8	0	.
COc1ccc(C(=O)NCC(c2ccc3c(c2)CCCN3C)N2CCOCC2)c(OC)c1 (stereo unspecified)	4	.	.	.	.	.
O=C(Oc1cccc(C=NNc2nc(N3CCOCC3)nc(N3CCOCC3)n2)c1)c1ccco1	-4	.	.	-9	.	.
COc1ccccc1NC(=O)CSc1nc2ccccc2c(=O)n1C1CCCCC1	-8	.	.	.	.	.
CC(=NNc1ccc(S(=O)(=O)N2CCOCC2)cc1[N+](=O)[O-])C(C)C	46*	.	.	9	.	.
COc1ccc2[nH]c3c(C)c4ccncc4c(C)c3c2c1	2	-3	-2	.	-1	3
CCOC(=O)/C(C#N)=N/Nc1ccc(S(=O)(=O)N2CCc3ccccc32)cc1	.	-1	-20	.	.	.
C=C(C)n1c(=O)n(Cc2ccc(C)cc2)c2ccccc21	-6	1	-17	14	0	-1
Cc1ccc(-c2csc3nc[nH]c(=S)c23)cc1C	48*	-1	-10	0	-2	.
Clc1ccc(CSc2nnc(-c3ccccn3)n2Cc2ccco2)c(Cl)c1	49*	-7	-14	8	-2	.
O=C(O)c1[nH]c2ccccc2c1C(c1cc(Cl)cc([N+](=O)[O-])c1O)c1c(C(=O)O)[nH]c2ccccc12	3	56*	-66	4	1	0
O=C(O)c1ccc(COc2ccccc2Cl)cc1	5	-2	-13	10	0	.
